Measured values as given in PubChem BioAssay (NCI).
The panel holds about 83,000 compounds, 20% with a hit somewhere; the sample as a whole holds those more often.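 Step 1: grow cells in 96-well plates. Step 2: add test compound at a single concentration. Step 3: incubate 48 h. Step 4: record percent growth.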 Unmarked numbers belong to inactive results. Active and inactive are the calls of the source. Rule for the calls: active = growth percent below 10; inactive = the rest.

What follows are molecules tested on IGROV1 ovarian (assay: NCI-60 one-dose screen, 48 h (100 = growth as untreated, 0 = no growth, -100 = all killed)). Details: 10 µM unless noted.

Compound	growth
CSc1ccc(-c2n[nH]nc2-c2cc3ccccc3s2)cc1	46.4%
Clc1ccc2c(NCCCNc3nc(-n4ccnc4)nc4ccccc34)ccnc2c1	79.1%
CN1CCN(c2nc(NCCCNc3ccnc4cc(Cl)ccc34)c3ccccc3n2)CC1	70.7%
CN(C)c1ccc(NC(=O)c2ccc(/C=C/C(=O)c3ncc[nH]3)cc2)cc1	69.8%
COc1ccc(S(=O)(=O)N2CCCCC2)cc1NC(=O)c1[nH]c(C)c2c1CCCCC2=O	15.3%
CCn1c(O)c(/C=N/NC(=O)C(C)c2ccc(CC(C)C)cc2)sc1=S (stereo not given)	24.1%
Cc1nn(-c2cc(=O)[nH]c3ccc(Cl)cc23)c(N)c1C#N	73.1%
O=C1/C(=C(/c2ccccc2)N2CCOCC2)Cc2ccccc21	14%
O=C(COc1cccc(/C=C2\COc3ccccc3C2=O)c1)Nc1nccs1	5.16% (active)
CCN=C1C=CC(=C(c2ccc(N)cc2)c2ccc(N(CC)CC)c(C)c2)C=C1	11.6%
O=C(C(=O)c1ccc2c(c1)OCO2)c1ccc2c(c1)OCO2	124%
COc1ccc(/C=C2\Oc3cc(OCCCCN4CCCC4)ccc3C2=O)cc1	81.2%
COc1cc(-c2nn(-c3ccc(Br)cc3)cc2C(=O)O)ccc1O	91.2%
O=c1ccccc(-c2ccc(-c3ccco3)cc2)c1O	12.9%
Cn1cc(C(=O)c2nc(-c3c[nH]c4ccc(Br)cc34)no2)c2cc(F)ccc21	61.3%
